For some of these results: Potency and affinity values are given separately.

Design in all cases: scale not given: direction of the effect not stated beside the values
Assay [1] deals with Protein translocase subunit SecA (Escherichia coli (strain K12)) (UniProt P10408). In words: Assay to Identify E. coli SecA ATPase Inhibitors. Type of assay: functional. Conditions: 30 µM.
The target of assay [2] is T1, Ubiquitin-activating enzyme e1, putative (Leishmania donovani (strain BPK282A1)) (UniProt E9BSI1).
T1 sequence (whole entry): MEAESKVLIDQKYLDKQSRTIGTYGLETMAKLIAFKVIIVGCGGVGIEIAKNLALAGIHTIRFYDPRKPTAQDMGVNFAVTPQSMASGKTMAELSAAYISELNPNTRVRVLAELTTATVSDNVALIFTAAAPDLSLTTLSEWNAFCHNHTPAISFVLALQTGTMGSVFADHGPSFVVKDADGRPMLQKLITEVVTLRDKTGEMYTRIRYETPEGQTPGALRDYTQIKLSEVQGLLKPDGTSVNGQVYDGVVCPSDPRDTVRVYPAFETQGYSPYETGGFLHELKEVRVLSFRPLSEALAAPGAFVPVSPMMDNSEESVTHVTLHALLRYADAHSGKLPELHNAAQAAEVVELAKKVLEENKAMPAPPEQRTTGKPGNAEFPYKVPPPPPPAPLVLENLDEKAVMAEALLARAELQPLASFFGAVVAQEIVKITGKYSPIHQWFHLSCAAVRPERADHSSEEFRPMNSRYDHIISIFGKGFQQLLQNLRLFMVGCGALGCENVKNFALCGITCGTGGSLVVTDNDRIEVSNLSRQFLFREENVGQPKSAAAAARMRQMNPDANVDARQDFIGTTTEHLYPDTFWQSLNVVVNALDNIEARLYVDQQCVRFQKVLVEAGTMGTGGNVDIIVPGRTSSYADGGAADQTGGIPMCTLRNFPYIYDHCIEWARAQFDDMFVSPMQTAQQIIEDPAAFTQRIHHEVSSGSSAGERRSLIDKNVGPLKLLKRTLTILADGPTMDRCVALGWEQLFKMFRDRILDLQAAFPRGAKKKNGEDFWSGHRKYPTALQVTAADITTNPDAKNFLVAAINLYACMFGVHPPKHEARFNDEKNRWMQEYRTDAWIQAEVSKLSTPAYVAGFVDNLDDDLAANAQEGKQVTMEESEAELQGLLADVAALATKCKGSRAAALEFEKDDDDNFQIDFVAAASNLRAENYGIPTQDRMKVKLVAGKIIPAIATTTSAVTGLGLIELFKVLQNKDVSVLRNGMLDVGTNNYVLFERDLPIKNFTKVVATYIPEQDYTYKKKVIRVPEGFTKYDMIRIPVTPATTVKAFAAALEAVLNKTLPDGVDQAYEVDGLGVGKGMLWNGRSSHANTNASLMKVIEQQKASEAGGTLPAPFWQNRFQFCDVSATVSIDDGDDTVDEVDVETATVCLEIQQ
In words: Leishmania donovani Ubiquitin Activating Enzyme (LdE1). The conditions noted are these: 30 µM. The class given is functional.

The target of assay [3] is AMP-activated protein kinase, AMPK (Homo sapiens) (UniProt P54646+O43741+P54619+Q9UGJ0+Q9Y478+Q13131+Q9UGI9). Briefly: AMP-dependent Kinase enzyme assay. An in vitro enzyme assay that detects ADP turnover that is directly proportional to AMPK activity. This uses naive AMPK that is activated during the assay with MK-8722. Conditions: 30 µM. The class given is functional.

The target in assay [4] is Sialic acid-binding Ig-like lectin 9 (Homo sapiens) (UniProt Q9Y336). In words: Hs-Siglec9 ALPHAscreen SOP 20170721. Conditions: 10 µM. On the technique in general: Bead proximity is the source of the signal in Alpha formats.
Assay [5] concerns Trypanosoma cruzi. Briefly: Trypanosoma cruzi phosphomannomutase and mannose-1-phosphate guanylyltransferase assay. The conditions noted are these: 10 µM. Type of assay: functional.
Assay [6] has as its target T2, Arginase-2, mitochondrial (Homo sapiens) (UniProt P78540).
T2 sequence (whole entry): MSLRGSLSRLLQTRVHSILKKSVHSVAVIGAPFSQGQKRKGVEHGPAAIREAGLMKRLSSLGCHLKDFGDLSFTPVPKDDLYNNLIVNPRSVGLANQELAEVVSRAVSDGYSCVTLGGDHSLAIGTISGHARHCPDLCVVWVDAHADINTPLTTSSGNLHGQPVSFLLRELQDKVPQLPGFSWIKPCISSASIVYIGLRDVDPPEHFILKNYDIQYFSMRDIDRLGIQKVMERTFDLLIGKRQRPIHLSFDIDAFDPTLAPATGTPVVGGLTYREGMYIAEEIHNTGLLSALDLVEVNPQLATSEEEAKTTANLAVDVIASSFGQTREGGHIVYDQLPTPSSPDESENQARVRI
Briefly: in vitro enzyme assay to detect the production of urea directly proportional to the activity of Arginase II. Note: in the data most compounds retested in dose-response had high values. Type of assay: functional. Conditions: 33.3 µM.

Assay [7] has as its target T3, Proteasome subunit beta (Trypanosoma cruzi) (UniProt O96673).
T3 sequence (whole entry): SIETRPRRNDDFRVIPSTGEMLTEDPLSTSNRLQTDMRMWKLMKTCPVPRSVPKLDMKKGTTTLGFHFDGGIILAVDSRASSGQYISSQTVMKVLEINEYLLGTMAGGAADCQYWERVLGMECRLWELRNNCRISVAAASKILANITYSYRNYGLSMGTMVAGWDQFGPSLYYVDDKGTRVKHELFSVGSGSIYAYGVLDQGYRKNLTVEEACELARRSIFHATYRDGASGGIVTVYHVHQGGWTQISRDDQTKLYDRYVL
Briefly: Trypanosoma cruzi proteasome chymotrypsin-like activity (TcProtChymo) assay. Note: in the data most compounds retested in dose-response had high values. Type of assay: functional. The conditions noted are these: 9.37 µM.

The species entered for assay [8] is Homo sapiens. Briefly: To identify inhibition of the IFN signalling (Jak-Stat) pathway via expression of an eGFP reporter gene under the control of an IFN-stimulated response element (ISRE) containing MxA promoter. Conditions: 30 µM. The class given is functional. In general terms: Reporter assays use an easily measured gene product as a stand-in for the process of interest.

Assay [9] addresses T4, Tyrosyl-tRNA synthetase, putative (Trypanosoma cruzi (strain CL Brener)) (UniProt Q4DSP6).
T4 sequence (whole entry): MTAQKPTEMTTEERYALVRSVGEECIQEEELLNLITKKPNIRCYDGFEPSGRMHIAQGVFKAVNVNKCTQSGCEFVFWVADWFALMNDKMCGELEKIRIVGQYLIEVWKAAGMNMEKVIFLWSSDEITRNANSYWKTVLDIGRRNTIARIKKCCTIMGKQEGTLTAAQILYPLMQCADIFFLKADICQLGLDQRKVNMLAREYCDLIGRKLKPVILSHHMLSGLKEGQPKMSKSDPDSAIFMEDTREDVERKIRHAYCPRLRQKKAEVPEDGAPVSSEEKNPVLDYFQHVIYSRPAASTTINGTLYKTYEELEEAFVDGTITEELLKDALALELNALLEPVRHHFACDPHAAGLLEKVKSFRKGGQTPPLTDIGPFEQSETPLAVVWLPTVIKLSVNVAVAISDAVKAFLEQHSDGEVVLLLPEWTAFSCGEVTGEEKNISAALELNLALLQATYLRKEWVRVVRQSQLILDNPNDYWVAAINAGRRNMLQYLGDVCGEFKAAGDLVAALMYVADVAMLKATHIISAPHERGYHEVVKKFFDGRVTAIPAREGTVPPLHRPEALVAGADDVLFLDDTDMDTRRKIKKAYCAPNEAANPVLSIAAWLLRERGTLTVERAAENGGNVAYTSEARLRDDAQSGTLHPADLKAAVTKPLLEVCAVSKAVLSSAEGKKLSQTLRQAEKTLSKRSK
In words: Trypanosoma cruzi tyrosyl tRNA synthetase (TcYRS) _High Tyrosine SOP. Note: in the data most compounds retested in dose-response had high values. The class given is functional. Conditions: 30 µM.

Assay [10] addresses T4, Tyrosyl-tRNA synthetase, putative (Trypanosoma cruzi (strain CL Brener)). In words: Trypanosoma cruzi tyrosyl tRNA synthetase (TcYRS) SOP. The class given is functional. The conditions noted are these: 30 µM.
Assay [11] deals with Chromo domain-containing protein 1 (Saccharomyces cerevisiae (strain ATCC 204508 / S288c) (Baker's yeast)) (UniProt P32657). In words: ScCHD-1 Enzyme Inhibition Assay. Note: in the data most compounds retested in dose-response had high values. The class given is functional. Conditions: 30 µM.
Chain of Chromo domain-containing protein 1 (Saccharomyces cerevisiae (strain ATCC 204508 / S288c) (Baker's yeast)) (P32657 whole entry, the tested form may be a part): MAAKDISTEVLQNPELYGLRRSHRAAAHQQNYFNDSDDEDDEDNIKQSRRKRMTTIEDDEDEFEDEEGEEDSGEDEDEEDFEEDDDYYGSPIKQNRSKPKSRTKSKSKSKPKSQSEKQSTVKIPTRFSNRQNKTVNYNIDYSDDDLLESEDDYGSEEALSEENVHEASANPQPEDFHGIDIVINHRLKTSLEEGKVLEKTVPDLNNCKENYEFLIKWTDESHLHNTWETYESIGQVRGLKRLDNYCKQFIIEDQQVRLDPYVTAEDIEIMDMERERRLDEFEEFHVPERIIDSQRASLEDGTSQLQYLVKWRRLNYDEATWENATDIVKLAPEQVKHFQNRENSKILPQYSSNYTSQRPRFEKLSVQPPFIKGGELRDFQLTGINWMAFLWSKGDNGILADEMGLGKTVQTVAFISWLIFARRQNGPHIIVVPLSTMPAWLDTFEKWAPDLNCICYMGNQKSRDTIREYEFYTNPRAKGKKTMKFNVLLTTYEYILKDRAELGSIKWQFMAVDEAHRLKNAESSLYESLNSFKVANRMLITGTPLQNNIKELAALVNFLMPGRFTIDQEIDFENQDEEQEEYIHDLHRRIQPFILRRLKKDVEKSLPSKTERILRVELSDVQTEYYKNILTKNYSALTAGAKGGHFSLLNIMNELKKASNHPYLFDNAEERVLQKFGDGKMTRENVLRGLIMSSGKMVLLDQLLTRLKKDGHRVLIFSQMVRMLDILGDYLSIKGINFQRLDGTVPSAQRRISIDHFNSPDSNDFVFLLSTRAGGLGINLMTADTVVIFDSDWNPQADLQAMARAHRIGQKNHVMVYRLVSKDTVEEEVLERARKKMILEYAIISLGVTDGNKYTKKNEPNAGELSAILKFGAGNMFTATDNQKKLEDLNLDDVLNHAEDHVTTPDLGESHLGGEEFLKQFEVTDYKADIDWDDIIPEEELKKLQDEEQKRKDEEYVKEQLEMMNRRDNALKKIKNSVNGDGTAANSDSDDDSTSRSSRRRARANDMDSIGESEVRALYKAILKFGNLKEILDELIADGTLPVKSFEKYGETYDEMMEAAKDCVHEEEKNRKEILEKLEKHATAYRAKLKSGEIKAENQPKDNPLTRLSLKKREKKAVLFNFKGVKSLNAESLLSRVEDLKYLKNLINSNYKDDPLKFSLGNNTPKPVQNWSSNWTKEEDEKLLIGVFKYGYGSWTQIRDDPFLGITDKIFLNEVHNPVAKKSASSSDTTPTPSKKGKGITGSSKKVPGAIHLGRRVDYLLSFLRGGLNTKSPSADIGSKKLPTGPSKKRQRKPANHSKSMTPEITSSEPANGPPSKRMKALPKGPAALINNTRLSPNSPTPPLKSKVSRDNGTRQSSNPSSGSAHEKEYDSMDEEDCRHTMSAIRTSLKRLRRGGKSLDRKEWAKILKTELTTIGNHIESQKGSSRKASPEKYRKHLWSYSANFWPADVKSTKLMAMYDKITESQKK

Chain of Protein translocase subunit SecA (Escherichia coli (strain K12)) (P10408 whole entry): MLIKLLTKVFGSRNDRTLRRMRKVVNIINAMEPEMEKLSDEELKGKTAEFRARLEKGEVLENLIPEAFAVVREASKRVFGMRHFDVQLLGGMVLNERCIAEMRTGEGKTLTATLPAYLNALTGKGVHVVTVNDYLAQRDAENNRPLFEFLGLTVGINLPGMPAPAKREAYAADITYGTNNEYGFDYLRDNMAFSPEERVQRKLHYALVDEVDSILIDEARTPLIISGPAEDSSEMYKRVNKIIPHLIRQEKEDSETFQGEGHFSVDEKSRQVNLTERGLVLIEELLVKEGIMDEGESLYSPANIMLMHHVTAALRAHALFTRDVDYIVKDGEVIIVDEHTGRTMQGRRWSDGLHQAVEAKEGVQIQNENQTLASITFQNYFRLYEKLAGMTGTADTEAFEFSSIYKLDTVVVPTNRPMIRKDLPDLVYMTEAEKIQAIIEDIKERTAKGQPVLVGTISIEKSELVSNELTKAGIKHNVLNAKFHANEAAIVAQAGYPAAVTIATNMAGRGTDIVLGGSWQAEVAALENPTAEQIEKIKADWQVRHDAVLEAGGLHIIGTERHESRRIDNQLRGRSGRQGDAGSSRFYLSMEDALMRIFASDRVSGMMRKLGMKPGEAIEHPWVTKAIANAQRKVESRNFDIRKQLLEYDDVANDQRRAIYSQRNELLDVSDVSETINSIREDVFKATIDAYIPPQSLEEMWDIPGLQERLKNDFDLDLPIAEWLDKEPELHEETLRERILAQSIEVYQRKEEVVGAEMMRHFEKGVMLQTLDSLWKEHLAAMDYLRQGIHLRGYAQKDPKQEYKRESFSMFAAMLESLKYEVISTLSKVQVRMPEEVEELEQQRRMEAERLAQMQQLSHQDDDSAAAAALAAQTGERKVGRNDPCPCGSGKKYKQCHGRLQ
Chain of Sialic acid-binding Ig-like lectin 9 (Homo sapiens) (Q9Y336 whole entry): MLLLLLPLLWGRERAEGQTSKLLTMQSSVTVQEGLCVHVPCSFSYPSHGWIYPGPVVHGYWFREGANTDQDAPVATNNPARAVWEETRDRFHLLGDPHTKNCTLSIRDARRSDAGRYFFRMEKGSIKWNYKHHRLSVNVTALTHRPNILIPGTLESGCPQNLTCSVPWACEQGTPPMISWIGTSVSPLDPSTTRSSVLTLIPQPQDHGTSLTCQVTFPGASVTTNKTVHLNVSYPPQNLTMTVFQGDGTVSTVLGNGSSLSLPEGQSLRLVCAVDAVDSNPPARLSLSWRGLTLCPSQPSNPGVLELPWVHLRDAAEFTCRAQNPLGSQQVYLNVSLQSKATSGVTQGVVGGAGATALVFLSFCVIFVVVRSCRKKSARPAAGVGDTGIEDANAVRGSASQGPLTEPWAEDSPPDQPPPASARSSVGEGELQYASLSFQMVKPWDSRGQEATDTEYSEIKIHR

In the case of `CCc1nnc2n1CCN(C(=O)c1cnc3ccccc3n1)C2`, the Percent Effect was -4.63% in [1]; 4.17% in assay [2]; -7.62% in assay [3]; 28.2% in assay [4]; 3.79% in [5]; 17.2% in [6]. Further, the Percent Effect was 12.5% in assay [7]; -6.01% in [8]; 5.26% in assay [9]; 12.8% in assay [10]; -3.35% in assay [11].
For the molecule `O=C(c1cc(F)ccc1F)C1CCN(C(=O)c2cccnc2O)CC1`, the Percent Effect in assay [1] is -5.29%; in assay [2] it was 7.79%; in assay [3] it was 3.43%; in [4], 13.6%; in [5] it was 2.06%; in [6], 0.21%. In addition, the Percent Effect in assay [7] is 3.8%; in [8] it was -28.1%; in assay [9] it was 1.91%; in [10], 9.41%; in assay [11], -12.7%.
Consider `COCCN1C(=O)[C@]2(CC[C@@H]3CN(C(=O)NC4CCCC4)C[C@@H]32)N=C1C`, for which the Percent Effect was -2.35% in [1]; 8% in assay [2]; -3.34% in assay [3]; 5.66% in assay [4]; 4.83% in assay [5]; -52.5% in assay [6]. For the same molecule, the Percent Effect in [7] is 6.84%; in assay [8], -7.18%; in [9] it was -7.29%; in assay [10] it was 10%; in [11] it was -9.58%.
Consider `CC(=O)N1CCN(CC2CCOc3ccccc3C2)CC1` (stereo unspecified), for which the Percent Effect was -5.96% in assay [1]; -1.39% in assay [2]; -8.25% in assay [3]; 5.04% in assay [4]; -5.34% in [5]; 0.883% in assay [6]. The Percent Effect in [7] is 14.6%; in assay [8] it was -1.92%; in [9], 1.05%; in assay [10] it was -7.69%; in assay [11], -1.42%.
`CC(C)c1nn(C)c(N2CCOCC2)c1CN[C@H](C)CO`: the Percent Effect in assay [1] was -5.92%; in [2], 7.89%; in assay [3] it was -9.46%; in assay [4], -5.12%; in [5] it was -1.96%; in assay [6], 1.44%. Moreover, the Percent Effect in [7] was 3.3%; in assay [8], -5.23%; in assay [9], 5.42%; in [10], 6.17%; in assay [11], -4.66%.
As for `COc1ccccc1OCc1cc(C(=O)N2CCN[C@H](C)C2)n[nH]1`, the Percent Effect in assay [1] was -4.07%; in assay [2], 8.11%; in assay [3], -4.98%; in assay [4] it was 25.9%; in assay [5], 4.63%; in [6], 2.38%. Also, the Percent Effect in assay [7] was 27.4%; in assay [8], 3.54%; in assay [9], 1.59%; in assay [10], 12.2%; in [11] it was -8.49%.
With `COc1cc(CNC(=O)c2c(C)noc2C(C)C)ccn1`, the Percent Effect in [1] was -2.87%; in [2] it was 26%; in assay [3] it was -8.18%; in assay [4], 3.15%; in assay [5], 3.75%; in assay [6], 3.92%. The Percent Effect in [7] is 10.8%; in assay [8] it was 9.63%; in assay [9], 10.7%; in assay [10], 21.9%; in [11], -10.2%.
`O=C(Cn1nc(-c2cccs2)ccc1=O)N1CCCCCC1`: the Percent Effect in assay [1] was -3.74%; in [2] it was -1.33%; in assay [3], 5.86%; in assay [4], 8.95%; in [5], 1.77%; in [6] it was -10.4%. For the same molecule, the Percent Effect in assay [7] was 7.21%; in assay [8], 9%; in assay [9], 1.06%; in assay [10], 7.69%; in assay [11], -3.49%.
With `Cc1ccc(CNCc2nnc3n2CCCC3C(F)(F)F)s1` (stereo unspecified), the Percent Effect in assay [1] is -1.65%; in assay [2], 8%; in [3], -7.92%; in [4] it was 8.27%; in assay [5], 5.36%; in assay [6], 4.69%. Further, the Percent Effect is 18% in assay [7]; 11.4% in assay [8]; 9.29% in assay [9]; 21% in [10]; -5.37% in [11].
With `CN(Cc1ncc[nH]1)CC(c1cccs1)N1CCOCC1` (stereo unspecified), the Percent Effect in assay [1] is -0.354%; in [2], 13.5%; in assay [3], -12.7%; in [4] it was -6.28%; in assay [5], 4.92%; in [6], -1.29%. Further, the Percent Effect was 12.4% in [7]; 17.4% in assay [8]; 11.9% in assay [9]; 23.2% in assay [10]; -5.94% in [11].
Consider `CCCS(=O)(=O)Nc1ccc2c(c1)OCC(C)(C)C(=O)N2C`, for which the Percent Effect in [1] is -0.588%; in [2], 11%; in assay [3] it was -6.5%; in assay [4] it was 1.41%; in assay [5] it was -5.09%; in [6], -2.27%. For the same molecule, the Percent Effect in assay [7] was 12.6%; in assay [8] it was 8.18%; in [9], 2.15%; in assay [10], 10%; in [11], -5.87%.

These data come from ChEMBL document CHEMBL3988442, “University of Dundee, Small-Polar-MMV Screening Library” (2021).
